Most compounds without a hit are left out; they make up all but 2.9% or so of the library.
H9c2 protect: cardioprotection against H2O2-induced cell death, primary screen, uHTS, H9c2 cells, ATPLite luminescence; protection from H2O2 cell death, % at 20 µM; H9c2 cardiomyocytes, H2O2 injury protection, 2 h; actives 0.63% (n = 360,000);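 active means compounds giving at least 50% protection of heart cells from peroxide-induced death in the single-dose screen, raw or plate-pattern-corrected value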
Rtt109 HAT inh: inhibitors of C. albicans Rtt109/Vps75 HAT, primary screen, biochemical, ThioGlo CoA-SH fluorescence, plate reader; purified Rtt109/Vps75, 4 h; actives 0.16% (n = 330,000); inhibition, % at 34.9 µM; AID 540336, 2011;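 active means inhibition of at least 50% in every replicate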
DAGLB inhibitor: DAGLB lipase inhibitors, primary screen, biochemical, fluorescence, HTS; AID 504411, 2011; HEK293T DAGLB membrane lysate, EnzChek fluorogenic substrate; actives 0.059% (n = 340,000); inhibition, % at 5.17 µM; in the data active means inhibition above about 34%
Myeloid diff 2: induction of myeloid progenitor differentiation, primary screen, cell-based, flow cytometry, MLPCN library; actives 1% (n = 360,000); calls only at 10 µM; ER-HoxA9 myeloid progenitors, lysozyme-GFP differentiation;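 active means normalized GFP-positive differentiation at or above the plate's own cutoff, the solvent-only control mean plus 3 SD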;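 further: cells exposed to compound for four days before flow analysis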
ABHD5-PLIN5 inh: ABHD5-PLIN5 interaction inhibitors, primary screen, cell lysate, split luciferase complementation, luminescence; Split G. princeps luciferase complementation, 4 h; inhibition, % at 4 µM; actives 0.78% (n = 360,000);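 active means inhibition above the mean inhibition across every tested compound plus 3 SD, cut at about 22% in these data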
Target sequence (Q00G26 whole entry, looked up): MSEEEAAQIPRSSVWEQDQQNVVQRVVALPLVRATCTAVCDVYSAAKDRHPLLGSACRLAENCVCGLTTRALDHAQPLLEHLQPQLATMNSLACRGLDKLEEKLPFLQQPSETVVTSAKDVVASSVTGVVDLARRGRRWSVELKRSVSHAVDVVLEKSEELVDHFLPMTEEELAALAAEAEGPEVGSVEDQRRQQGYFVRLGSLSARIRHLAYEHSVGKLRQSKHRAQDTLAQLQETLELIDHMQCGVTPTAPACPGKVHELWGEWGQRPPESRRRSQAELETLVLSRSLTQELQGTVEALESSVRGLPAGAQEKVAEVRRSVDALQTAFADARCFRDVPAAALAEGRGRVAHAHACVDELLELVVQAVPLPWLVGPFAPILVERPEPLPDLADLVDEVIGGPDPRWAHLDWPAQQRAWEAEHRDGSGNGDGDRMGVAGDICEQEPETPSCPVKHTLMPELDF
Target sequence (Q8WTS1 whole entry, looked up): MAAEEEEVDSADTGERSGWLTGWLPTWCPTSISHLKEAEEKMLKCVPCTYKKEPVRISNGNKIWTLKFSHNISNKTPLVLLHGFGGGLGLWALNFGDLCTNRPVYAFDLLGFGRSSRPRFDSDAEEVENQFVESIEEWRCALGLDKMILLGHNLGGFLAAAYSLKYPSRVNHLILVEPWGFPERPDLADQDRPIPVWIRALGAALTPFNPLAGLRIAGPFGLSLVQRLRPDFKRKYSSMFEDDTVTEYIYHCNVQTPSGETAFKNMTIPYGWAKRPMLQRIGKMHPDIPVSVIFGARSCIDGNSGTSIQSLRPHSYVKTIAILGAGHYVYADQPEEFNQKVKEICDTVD
sPLA2-III inh: human group III sPLA2 inhibitors, primary screen, biochemical, QFRET, BODIPY PC-A2 liposome substrate; actives 0.56% (n = 370,000); Group 3 secretory phospholipase A2 (Homo sapiens), Q9NZ20; inhibition, % at 12.2 µM; QFRET BODIPY PC-A2 liposome hydrolysis, fluorescence;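 active means inhibition above mean plus 3 SD of compounds lying within the high and low control bounds, cut at about 19% in these data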
Myeloid diff: inducers of myeloid progenitor differentiation, confirmation, cell-based, GFP/Mac1 flow cytometry, cherry pick 01; shares compounds with Myeloid diff 2; ER-HoxA9 myeloid progenitors, GFP/Mac1 double-positive flow; calls only; actives 2% (n = 2,300); AID 651706, 2012;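 active means share of green or green-and-red cells above 9 and 9% in run 1 or 4 and 3% in run 2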
GFP autofluor: flagged as fluorescent in myeloid differentiation counter-screen; shares compounds with Myeloid diff 2; ER-HoxA9 myeloid progenitors, no estrogen, GFP autofluorescence flow cytometry; vehicle wells 0%, positive control 100%; fluorescence response, % (concentration not given with the values); actives 7.4% (n = 2,300); AID 651707;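 active means over 5% cells positive for green fluorescent reporter, or over 2% positive for both it and APC stain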
Large screens that a line does not name were inactive (follow-up assays come after a bar, where shown).

Cc1nc2ccccc2c(=O)n1/N=C/c1ccc(N(C)C)cc1	none
Cc1nc(C)c(/C(O)=C/c2nc3ccccc3oc2=O)s1	Myeloid diff 2 active | Myeloid diff inactive | GFP autofluor inactive
COc1cc(-c2nnc(-c3ccc(S(=O)(=O)c4ccccc4)cc3)o2)cc(OC)c1OC	none
Cc1nn(C)cc1S(=O)(=O)Nc1ccc2c(c1)OCCO2	none
N#CC(C#N)=c1ccc2c(c1)N1C(c3ccccc3)=CC(c3ccccc3)C3CCCCC31N=2 (stereo unspecified)	Myeloid diff 2 active (no result: Rtt109 HAT inh) | Myeloid diff inactive | GFP autofluor inactive
CC(CN(C)Cc1ccccc1)OC(=O)c1cccc(F)c1 (stereo unspecified)	none
CN(C)S(=O)(=O)c1ccc(NC(=O)/C=C/c2ccccc2Cl)cc1	none
CCCCn1c(N)c(N(CC(C)C)C(=O)Cc2ccc(S(=O)(=O)N3CCOCC3)s2)c(=O)[nH]c1=O	Myeloid diff 2 active | Myeloid diff active | GFP autofluor inactive
CCC/C=C1/CCCOC(C(=O)NCc2ccc(C)o2)(C(F)(F)F)C1 (stereo unspecified)	Myeloid diff 2 active | Myeloid diff inactive | GFP autofluor inactive
NS(=O)(=O)c1ccc(CNC(=O)Cn2nc(C(F)F)cc2C(F)F)cc1	none
O=C(NC1CCCCCCC1)C1CCN(c2nc3ccccc3o2)CC1	none | Myeloid diff inactive | GFP autofluor inactive
CCOC(=O)c1c(N)sc2c1CCC(C)C2 (stereo unspecified)	Myeloid diff 2 active | Myeloid diff inactive | GFP autofluor inactive
Cc1nc2scc(-c3ccccc3)c2c(=O)n1N=C1C=CC(=O)C=C1	none (no result: H9c2 protect, Rtt109 HAT inh, DAGLB inhibitor, Myeloid diff 2, ABHD5-PLIN5 inh)
C[C@H](CO)N1C[C@H](C)[C@@H](CN(C)C(=O)Nc2cccc3ccccc23)OCCCC[C@H](C)Oc2ccc(NS(=O)(=O)c3cn(C)cn3)cc2C1=O	none (no result: Rtt109 HAT inh, DAGLB inhibitor)
CCOC(=O)c1c(C)[nH]c(C(=O)COC(=O)c2ccc(F)c(S(=O)(=O)N3CCOCC3)c2)c1C	Myeloid diff 2 active | Myeloid diff inactive | GFP autofluor inactive
COc1ccc2nc(N3C(=O)/C(=C/c4ccccc4)NC3=S)sc2c1	none | Myeloid diff inactive | GFP autofluor 7.0
CC1=CC(C)(C)NC(=S)N1C(C)c1ccccc1 (stereo unspecified)	none
O=C(CN1CCN(Cc2ccccc2)CC1)NNC(=O)c1ccccc1	none | Myeloid diff inactive | GFP autofluor inactive
C[C@H](CO)N1C[C@H](C)[C@@H](CN(C)S(=O)(=O)c2ccc(F)cc2)Oc2ccc(NC(=O)C3CCCCC3)cc2C1=O	none | Myeloid diff inactive | GFP autofluor inactive
CCOC(=O)c1cc2c(=O)n3cccc(C)c3nc2n(CC(C)C)c1=NC(=O)c1ccco1	none
N#Cc1ccc(S(=O)(=O)NC[C@H]2O[C@@H](n3ccc(N)nc3=O)[C@H](O)[C@@H]2O)cc1	none (no result: Rtt109 HAT inh)
S=C(c1cn(Cc2ccccc2)c2ccccc12)N1CCOCC1	none
Cc1ccc2c(c1)S/C(=C\c1cccc[n+]1C)N2CCO	Myeloid diff 2 active | Myeloid diff inactive | GFP autofluor 68
Cn1c(CNS(=O)(=O)c2ccc(F)cc2)n[nH]c1=S	none

Screens (PubChem)
